From PubChem
DRD3 antagonist = blocks the human D3 dopamine receptor. P35462. D3R cells, DiscoveRx beta-arrestin luminescence, antagonist mode; active compounds read low. max response, negative = inhibition, %. actives 2.5% (n = 360,000); in the data active means max response below about -50%; inconclusive means no clear call, values can overlap the other calls; further: on the % scale 0 is the no-effect control and ±100 the full control effect
Target sequence (P35462 whole entry, looked up): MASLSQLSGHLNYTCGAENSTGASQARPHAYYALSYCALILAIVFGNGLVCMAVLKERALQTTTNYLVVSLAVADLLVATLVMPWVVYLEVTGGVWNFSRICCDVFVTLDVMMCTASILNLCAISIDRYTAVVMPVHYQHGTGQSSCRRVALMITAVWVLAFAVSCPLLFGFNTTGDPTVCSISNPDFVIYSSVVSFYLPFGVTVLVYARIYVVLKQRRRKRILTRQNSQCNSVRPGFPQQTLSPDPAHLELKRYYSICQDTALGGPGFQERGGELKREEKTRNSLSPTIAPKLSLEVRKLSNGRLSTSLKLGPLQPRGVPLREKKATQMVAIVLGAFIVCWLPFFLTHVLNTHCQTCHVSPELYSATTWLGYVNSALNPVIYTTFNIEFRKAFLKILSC
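Cells plated overnight at 1500 cells/well, then exposed to library compounds with dopamine controls for 90 minutes at 37 degrees C. DiscoveRx reagent added for 30–60 minutes at room temperature; luminescence read, quantitative HTS format.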
D1 antag = human D1 dopamine receptor antagonism | AID 504652 | activity change, negative = inhibition, % at 10 µM | P21728 | actives 3.2% (n = 360,000) | HEK293 TREx D1 cells, calcium flux, dopamine EC80; active compounds read low; in the data active means activity change below about -30%; further: on the % scale 0 is the no-effect control and ±100 the full control effect
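Kinetic fluorescence of a calcium dye serves as the read-out. D1-expressing Hek293 Trex cells, induced overnight at 30 C, are exposed to compound for 180 s before an EC80 dopamine addition, then read 180 s further.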
DRD3 agonist = activates the human D3 dopamine receptor | actives 0.58% (n = 410,000) | max activation, % | D3R DiscoveRx beta-arrestin cells, luminescence, 90 min; in the data active means max activation above about 30%; further: 0% is about no effect
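Agonist mode: compounds and dopamine controls were applied to plated cells for 90 min at 37 degrees C after an overnight attachment at 1500 cells/well. Luminescent read-out followed 30 - 60 minutes at room temperature with DiscoveRx detection reagent.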
D1 PAM = enhances dopamine response at the human D1 receptor; P21728; HEK293 TREx D1 cells, calcium flux, dopamine EC20 potentiation; potentiation, % at 10 µM; actives 0.036% (n = 360,000); AID 504651; in the data active means potentiation above about 30%; further: 0% is about no effect
D1 agonist = activates the human D1 dopamine receptor; actives 1% (n = 360,000); HEK293 T-REx D1 cells, calcium flux, agonist mode; activation, % at 2 µM; in the data active means activation above about 30%; further: 0% is about no effect
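Inducible HEK293 T-REx D1 cells, force-coupled to calcium signalling, were plated at 4000 cells/well with tetracycline and held overnight at 30 C. After no-wash calcium dye loading, compound-evoked calcium rise over 180 s flagged agonists.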
Active calls of the source: *; ? = inconclusive; / = no result given; ! = a repeat was not active. An excerpt weighted towards active compounds, which were near 6.1% of everything screened.

SMILES | DRD3 antagonist | D1 antag | DRD3 agonist | D1 PAM | D1 agonist
CC(=O)C1=C(c2ccccc2)NC(=O)NC1c1ccccc1OCC(=O)Nc1ccccc1 (stereo not given) | -2.1 | 2.1 | 0.3 | 9.3 | 0.0
CCC(=O)NC(c1ccc(C)s1)c1cc(Cl)c2cccnc2c1O (stereo not given) | / | -57.8* | / | -7.4 | 9.7
C[C@@H](c1ccccc1)N1C[C@@H](COCc2ccccc2)Oc2cc(N3CC[C@H](O)C3)ccc2S1(=O)=O | 7.0 | / | -6.8 | / | /
CC(OC(=O)/C(C#N)=C/c1ccc(N(C)C)cc1)C(=O)N(C)c1ccccc1 (stereo not given) | 13.0 | -7.7 | 6.9 | -5.3 | 70.0*
CCOC(=O)Nc1ccc(S(=O)(=O)N2CCC(c3nc4ccccc4[nH]3)CC2)cc1 | -11.8 | / | 2.5 | / | /
CC(=O)Nc1ccc2c(c1)nc(CN1CCCC1)n2C | -50.4* | -0.1 | -32.8 | -3.1 | 3.3
Cc1cccc(OCC(=O)NCC(=O)N/N=C/c2cc(Br)cc(Br)c2O)c1 | -80.9* | -25.5 | -24.8 | 3.0 | 2.6
CSc1nnc2c3ccccc3n(CCc3ccccc3)c2n1 | -21.2 | -4.8 | 6.2 | -4.7 | 0.3
O=C(CCCO)CCCCCCCCC[C@H]1N[C@H](CO)[C@@H](O)[C@@H]1O | -15.7 | -45.4* | 0.0 | 0.5 | 0.7
Cc1ccc(-c2c(C(=O)N/N=C/c3cccc(Cl)c3)nnn2-c2nonc2N)cc1 | -8.8 | -6.0 | -1.8 | -2.6 | 16.4
COc1ccc(N2CCN(CCCNC(=O)C3COc4ccccc4C3)CC2)cc1 (stereo not given) | / | -18.7 | -12.7 | -0.8 | 13.1
COc1ccc(C(=O)CC2(O)C(=O)N(Cc3ccccc3)c3ccc(Br)cc32)cc1 (stereo not given) | / | 9.4 | -2.9 | 0.5 | 1.4
CCOc1ccc(C(=O)NNC(=O)CN2C(=O)NC3(CCCC3)C2=O)cc1 | -25.1 | 23.3 | 5.3 | -3.4 | 2.1
Cc1ccc(NC(=S)N(CCCN2CCC(C)CC2)Cc2ccco2)cc1C | -51.5* | -11.5 | -34.2 | -9.3 | 4.9
CCOc1ccc(-n2c(-c3ccc(Br)cc3)cc3c2CC(C)(C)CC3=O)cc1 | / | -0.7 | -21.2 | -0.7 | 5.4
COc1ccccc1C(C)NCC(=O)Nc1ccccc1C(F)(F)F (stereo not given) | -56.6* | -4.8 | -7.7 | 1.4 | 12.9
COc1cccc(NC(=O)c2sc3nc(C)c(C(=O)Nc4ccc(C)cc4C)c(-c4ccc(Br)cc4)c3c2N)c1 | / | -2.3 | 4.5 | 3.3 | 5.2
Cc1ccccc1NC(=O)C(NC1CCCCC1)C(C)C (stereo not given) | 1.7 | -5.2 | -4.2 | -3.0 | 1.5
CCOc1ccc(OCCOCCN2CCc3ccccc3C2)cc1 | -58.0* | 5.5 | -5.8 | -4.2 | 2.0
CCOC(=O)c1sc(NC(=O)Nc2ccccc2)cc1C | -5.4 | -41.7* | -3.5 | -5.2 | 20.8
Cc1ccc(NC(=O)Nc2nnc(N(C)Cc3ccccc3)s2)c(C)c1 | / | -40.7* | -18.7 | -0.1 | 4.1
COC(=O)c1ccccc1NC1=C/C(=N\S(=O)(=O)c2ccc(C(=O)O)cc2)c2ccccc2C1=O | -99.2* | -4.9 | -24.9 | / | 1.8
CC(C)CN(CC(C)C)S(=O)(=O)N1CCC(C(=O)NC2CCCCCCC2)CC1 | 5.2 | -35.6* | 1.1 | -0.5 | 4.5
O=C(COC(=O)CSc1ccc(F)cc1)NCC1CCCCC1 | -18.3 | -37.3* | -3.4 | -4.3 | 3.0
CCN(C(=O)Cn1nnc2sc(-c3ccccc3)cc2c1=O)c1cccc(C)c1 | / | 8.3 | 8.2 | -0.3 | 2.9
SMILES | DRD3 antagonist | D1 antag | DRD3 agonist | D1 PAM | D1 agonist
C[C@]12CCC(=O)C[C@@H]1CC[C@@H]1[C@@H]2CC[C@]2(C)C=CC[C@@H]12 | 18.7 | 16.4 | 35.2*! | 2.0 | 0.9
CN(CCC(=O)Nc1ccc2c(c1)OCO2)Cc1ccccc1 | -73.2* | 1.3 | -31.4 | -5.0 | 2.1
COc1cccc(-c2nc3c(c(C)nn3-c3ccccc3)c3cc(OC)c(OC)cc23)c1 | / | -5.1 | 13.4 | -2.0 | 1.2
CCOC(=O)/C(C#N)=C/c1ccc(-c2ccc(C)cc2)o1 | / | -1.1 | 1.0 | -1.7 | 17.1
C#C[C@]1(O)CC[C@H]2[C@@H]3CCc4cc(OC5CCCC5)ccc4[C@H]3CC[C@@]21C | 84.2 | 5.3 | 9.7 | -1.8 | 7.7
CCC(CC)C(=O)Nc1cc(-c2cn3cccnc3n2)ccc1OC | / | -5.5 | -2.1 | -2.2 | 0.7
CC(=O)OCCCNc1cc(Sc2ccc(C)cc2)c2nonc2c1[N+](=O)[O-] | -73.2* | -13.8 | -35.2 | -8.3 | 9.2
CCCS(=O)(=O)NC(=O)C1(C)CCCN(C(=O)c2c(F)ccc(C)c2F)C1 (stereo not given) | ? | / | 2.6 | / | /
CCCCCC(=O)Nc1ccc(C(=O)COC(=O)CN2C(=O)NC3(CCCC3)C2=O)cc1 | 28.8 | -10.3 | 3.7 | -3.0 | 0.9
Cc1cc(C)nc(SCc2cc(=O)c(OC(=O)c3cccc([N+](=O)[O-])c3)co2)n1 | 67.7 | -19.7 | 110.7* | -9.9 | 1.2
O=C(NNc1c2ccccc2nc2ccccc12)c1ccc(O)cc1 | -64.2* | 11.1 | -7.2 | 0.1 | 0.4
N#C/C(=C\C1CC=CCC1)c1nc2ccccc2[nH]1 (stereo not given) | -12.4 | -35.1* | -5.5 | -10.5 | 22.1
CN(C(=O)CCc1nc2ccccc2c(=O)[nH]1)C1CCS(=O)(=O)C1 (stereo not given) | -3.7 | -7.7 | 0.5 | / | 2.2
CC(=O)N1CCN(C(=S)NC(=O)c2ccc(S(=O)(=O)N3CCOCC3)cc2)CC1 | 51.8 | -31.4* | 2.8 | -6.8 | 3.0
O=C(CN1CCN(S(=O)(=O)c2ccc(Cl)cc2)CC1)Nc1ccc2c(c1)OCO2 | -20.5 | / | -5.3 | / | /
Nc1c(C(=O)Nc2nccs2)sc2nc(-c3cccs3)cc(C(F)(F)F)c12 | 16.7 | 5.0 | -3.8 | -0.3 | 115.6*
Clc1ccc2c(SCC3CO3)c3ccccc3nc2c1 (stereo not given) | -91.0* | / | -30.1 | / | /
COc1cccc(CNC(=O)c2ccc3c(c2)N(C)C(=O)C2CCCCN32)c1 (stereo not given) | / | 18.1 | -16.3 | -0.9 | 0.2
COc1cc(NC(=O)C2CC(c3ccccc3O)=NO2)cc(OC)c1OC (stereo not given) | 23.8 | / | -2.1 | / | /
Cc1ccc(-n2ncc(C(=O)NCc3ccco3)c2C2CCN(C(=O)OC(C)(C)C)CC2)cc1C | / | 11.2 | 2.1 | -2.0 | 3.1
COc1ccccc1OCC(=O)N(Cc1cccs1)C1CCS(=O)(=O)C1 (stereo not given) | / | -42.4* | 9.5 | 0.1 | -0.7
O=C(COc1ccccc1O)Nc1ccc(Cl)cc1 | 8.0 | -35.7* | -1.4 | -3.2 | 7.1
CCS(=O)(=O)c1nc(S(=O)(=O)c2ccc(C)cc2)c(N2CCC(C)CC2)s1 | -9.5 | -36.1* | -0.1 | -6.9 | 4.3
CCCCC1(C)Cc2ccccc2C(=S)N1 (stereo not given) | -50.1* | 3.8 | -7.7 | -3.0 | 1.4
COc1ccc(N/C(=N/c2nc(C)cc(C)n2)NC(=O)c2ccccc2)cc1 | 9.4 | -59.4* | 0.6 | -13.9 | 0.0
C=CCc1cc(OC)ccc1OCCOCCN1CCc2ccccc2C1 | -87.5* | -42.7* | -23.6 | -11.2 | 11.4
COc1ccc(NC(=O)COC(=O)c2ccc(OC)c(S(=O)(=O)N3CCCC3)c2)cc1OC | 12.0 | -4.0 | 4.8 | -6.1 | -0.1
Cc1ccc(/C=C/c2nc3ccccc3n2S(=O)(=O)c2ccc(Br)cc2)cc1 | / | -0.3 | -17.6 | -3.2 | 1.7
CCN(CC)C(=O)c1oc2ccc(S(=O)(=O)N3CC(C)CC(C)C3)cc2c1C (stereo not given) | 4.1 | -4.6 | 7.2 | -11.1 | 4.3
Cc1cc2c(s1)c1cnn(Cc3c(F)ccc(C)c3F)c(=O)c1n2C | / | -24.1 | / | 11.5 | -0.4
